# Source: PubChem BioAssay (several laboratories)
# GIRK2 activator = Activators of human GIRK2-containing channels | P48051 | HEK293 GIRK2/NPY4 cells, thallium flux fluorescence | activation (% efficacy), % for hits at 37.5 µM | 34,000 tested, under 10 active | AID 1259324;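 active = primary screen hit, no activity in plain HEK293 cells, and in GIRK2-only cells above 5% efficacy rising with concentration; inactive = the rest, including fluorescent compounds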;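 also: efficacy is normalized control-subtracted fluorescence 15 s after thallium addition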
# AMPAR-TARP mod = modulators of AMPA receptor GluA2-stargazin complexes | O88602+P19491 | HEK293 GluA2+stargazin, membrane potential dye (FDSS), glutamate EC50; hits were called plate by plate, in both directions | calls only at 30 µM | hit rate 3.5% among 40,000 | AID 1259245;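 active = any of four per-well response measures lying three or more SD from its plate-wide compound average, in either direction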
# Target sequence (O88602 whole entry, looked up): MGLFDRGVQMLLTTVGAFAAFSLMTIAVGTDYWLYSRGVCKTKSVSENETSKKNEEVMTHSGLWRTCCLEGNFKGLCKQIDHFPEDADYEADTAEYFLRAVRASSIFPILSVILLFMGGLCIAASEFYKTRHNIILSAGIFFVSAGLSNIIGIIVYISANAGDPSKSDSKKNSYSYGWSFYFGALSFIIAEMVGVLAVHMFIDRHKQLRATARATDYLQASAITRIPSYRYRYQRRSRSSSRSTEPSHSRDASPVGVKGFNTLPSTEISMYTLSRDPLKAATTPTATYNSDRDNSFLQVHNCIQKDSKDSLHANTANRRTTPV
# Target sequence (P19491 whole entry, looked up): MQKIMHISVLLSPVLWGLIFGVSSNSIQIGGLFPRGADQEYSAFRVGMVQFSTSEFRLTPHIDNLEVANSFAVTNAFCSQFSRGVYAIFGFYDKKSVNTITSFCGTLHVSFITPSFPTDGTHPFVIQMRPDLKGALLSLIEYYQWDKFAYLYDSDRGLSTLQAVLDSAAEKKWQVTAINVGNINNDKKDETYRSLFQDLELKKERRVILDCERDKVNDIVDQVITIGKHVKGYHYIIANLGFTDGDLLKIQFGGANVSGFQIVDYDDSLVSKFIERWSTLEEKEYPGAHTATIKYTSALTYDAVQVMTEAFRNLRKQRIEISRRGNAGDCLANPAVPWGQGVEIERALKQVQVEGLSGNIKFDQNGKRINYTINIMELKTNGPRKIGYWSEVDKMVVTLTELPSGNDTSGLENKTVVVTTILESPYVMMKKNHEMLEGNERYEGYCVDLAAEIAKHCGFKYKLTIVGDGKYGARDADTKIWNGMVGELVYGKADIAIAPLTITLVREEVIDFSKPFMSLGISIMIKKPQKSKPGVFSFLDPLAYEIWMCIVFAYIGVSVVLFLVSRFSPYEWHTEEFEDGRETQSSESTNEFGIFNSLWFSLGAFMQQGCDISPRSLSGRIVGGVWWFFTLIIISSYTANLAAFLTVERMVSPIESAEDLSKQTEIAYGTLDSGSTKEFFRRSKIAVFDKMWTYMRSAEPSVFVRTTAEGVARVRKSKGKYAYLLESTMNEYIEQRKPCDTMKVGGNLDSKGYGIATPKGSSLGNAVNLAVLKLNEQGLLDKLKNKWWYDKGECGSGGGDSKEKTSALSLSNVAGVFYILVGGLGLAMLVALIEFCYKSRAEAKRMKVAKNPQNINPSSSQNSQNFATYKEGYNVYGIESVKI
# * = called active by the depositor; i = inactive; . = not tested or not shown; + = active, no number; ! = not confirmed by another sample. Many of the other results were omitted from the sample, so hits are more common in it than they were.
SMILES,GIRK2 activator,AMPAR-TARP mod
COc1ccc2sc(N(CCCN3CCOCC3)C(=O)c3ccno3)nc2c1,i,+
CC(=O)c1sc(=Nc2ccccc2Cl)n(CCCN2CCOCC2)c1C,i,+
O=C(CCCS(=O)(=O)c1ccccc1)Nc1nc(-c2ccc(Cl)s2)cs1,i,i
CCc1ccc(Oc2cc(N3CCC(C(=O)NCc4cccc(Cl)c4)CC3)ncn2)cc1,i,i
CN(C)C(CNC(=O)C(=O)NC1CC1)c1ccc(F)cc1 (centres undefined),i,i
COc1ccc(-c2ccc(N3CCC(C(=O)NC4CC4)CC3)nn2)cc1,i,+
O=C(Cn1nc2c3cc(F)ccc3ncn2c1=O)Nc1ccc(F)cc1,i,i
CSc1ccccc1C(=O)N1CCOC(c2ccc(C(F)(F)F)cc2)C1 (centres undefined),i,.
CN1CCN(c2nc(N3CCOCC3)c3ccccc3n2)CC1,.,+
O=C(NCCC(O)c1cccs1)C1(c2ccc(Cl)cc2)CCCC1 (centres undefined),i,+
COc1ccccc1OCC(O)Cn1c(C2CC(=O)N(c3ccc(Cl)cc3)C2)nc2ccccc21 (centres undefined),i,i
COc1ccc(C)cc1NC(=O)Cc1csc(Nc2ccc(S(C)(=O)=O)cc2)n1,i,i
O=C(NCc1cccnc1)C1CCN(c2ccc(-c3ccc(Cl)cc3)nn2)CC1,i,i
CC1(C)N=C(SCC(=O)Nc2ccc(F)cc2F)C(c2ccccc2)=N1,i,i
CCC1(C)CC(CCN(Cc2ccccc2F)C(C)=O)(c2ccccc2)CCO1 (centres undefined),.,+
CCC(C(=O)NCCOc1ccc2nnc(-c3ccc(OC)cc3)n2n1)c1ccccc1 (centres undefined),i,i
C=CCN1CC(c2nc3ccccc3n2CC(O)COc2c(C)cccc2C)CC1=O (centres undefined),i,+
Cc1ccc(C(=O)Nn2cnc3c(cnn3C(C)(C)C)c2=O)cc1[N+](=O)[O-],i,i
COC(=O)c1ccccc1-n1c(=O)c2ccccc2c2ccccc2c1=O,.,i
CC1C(=O)NCCN1C(=O)c1cc(Cl)ccc1Cl (centres undefined),.,i
COc1ccc2sc(N(CCN3CCOCC3)C(=O)c3cc(=O)c4ccccc4o3)nc2c1,i,i
Cn1cccc1C(O)CNC(=O)Nc1cccc(C(F)(F)F)c1 (centres undefined),i,i
O=C(Nc1ccc(O)c(-c2nc3ccccc3s2)c1)c1ccno1,i,i
COc1ccc(NS(=O)(=O)c2ccc3c(c2)CCCC3)cc1N1CCCCC1=O,i,i
COc1ccc(C)c2sc(N(CCN3CCOCC3)C(=O)c3ccc([N+](=O)[O-])s3)nc12,.,+
SMILES,GIRK2 activator,AMPAR-TARP mod
O=C(N1CCC(c2nnc(-c3ccc(F)cc3)o2)CC1)C1(c2ccccc2)CCOCC1,i,i
O=C(Nc1ccc2c(c1)CN(C(=O)C1CC1)CC2)c1ccc2nsnc2c1,i,+
Cn1c(=O)c2cc(C(=O)NCC(O)CO)sc2n(C)c1=O (centres undefined),i,i
O=C(Cc1cccs1)N1CCN(c2ccc(-c3ccccn3)nn2)CC1,i,+
COc1cc(OC)cc(C(=O)Oc2c(S(=O)(=O)c3ccc(C)cc3)c(C)nn2C(C)(C)C)c1,.,+
COc1ccc(C2(CNS(C)(=O)=O)CCCC2)cc1,i,i
COc1cc(OC)cc(C(=O)N2CCN(c3ccc(-c4ccncc4)nn3)CC2)c1,i,+
CSc1ccccc1C(=O)NCC1CCN(C(=O)c2ccccc2F)CC1,i,i
C=CCN1CC(c2nc3ccccc3n2Cc2ccc(C)cc2)CC1=O (centres undefined),.,i
CCCS(=O)(=O)N1CCCc2cc(NS(=O)(=O)c3cc(C)ccc3OCC)ccc21,.,i
Cc1ccc2nc(NC(=O)C3CCCN(c4ccc(-n5cccn5)nn4)C3)sc2c1 (centres undefined),i,i
Cc1cc(C)c(C(=O)NCCc2ccccc2)c(C)c1,i,+!
O=C(Nc1ccc(Br)cc1)c1ccc(=O)[nH]n1,i,i
O=C(Cn1cnc(-c2ccccc2)cc1=O)Nc1ccccn1,i,i
CCOc1ccccc1NC(=O)COC(=O)CCCC1=NS(=O)(=O)c2ccccc2N1,i,i
CC(c1ccccc1)n1c(N2CCCC2)nc2c1c(=O)n(C)c(=O)n2C (centres undefined),i,i
CC(C)c1ccc(-n2nnc(C(=O)NC3CCCCC3)c2N)cc1,i,i
Cc1ccccc1OCC(=O)Nc1ccc(-n2nncc2C)cc1,i,i
O=C(NCC1CCN(C(=O)c2ccccc2F)CC1)c1ccc2nsnc2c1,i,i
NC(=O)Cc1csc(NC(=O)COc2ccc3c(c2)C(=O)CC3)n1,i,+
CN(C)C(=O)Cc1ccc(NC(=O)Cc2ccc(Cl)cc2)cc1,i,i
COc1cccc(-c2cc(CC(=O)NCCCN3CCOCC3)no2)c1,i,+
O=C(NCC1CCN(c2ccccn2)CC1)Nc1cccc(C(F)(F)F)c1,.,i
O=C(Nc1ccc(Cl)c([N+](=O)[O-])c1)c1ccc(=O)n(Cc2cccc(Cl)c2)c1,i,i
CCCCOc1ccc(C(=O)Nc2nnc(-c3ccc(OC)c(OC)c3)o2)cc1,i,i
SMILES,GIRK2 activator,AMPAR-TARP mod
CCSc1ccccc1C(=O)N1CCN(c2ncnc3c2nnn3-c2ccc(C)cc2)CC1,.,i
COc1ccc(OC)c(S(=O)(=O)Nc2ccc3c(c2)N(S(=O)(=O)c2ccccc2)CCC3)c1,.,+
COc1ccccc1NC(=O)CN1CCC(c2nnc(-c3ccco3)o2)CC1,i,i
O=C(NCC1CCN(c2ccccn2)CC1)c1cc(-c2ccccc2)on1,i,.
O=C(CCCS(=O)(=O)c1ccccc1)Nc1nc(-c2ccc(Br)s2)cs1,i,+
O=C(CSC1=NS(=O)(=O)c2ccccc2N1)NCCCc1ccccc1,.,i
O=C(Nc1ccc(Nc2ccccc2)cc1)c1ccoc1,i,+
Cc1ccc(-n2ncc3c(=O)n(CC(=O)N4CCN(c5ccccc5)CC4)cnc32)c(C)c1,.,i
O=C1CSC(=NS(=O)(=O)c2ccc(Cl)cc2)N1C1CCCCC1,i,.
O=C(Nc1ccc2c(c1)CN(C(=O)C1CC1)CC2)c1ccsc1,i,i
CC(C(=O)Nc1ccc(Cl)c(Cl)c1)N1C(=O)C2CC=C(Cl)CC2C1=O (centres undefined),.,+
Cc1cccn2c(=O)c(C(=O)NCCCN3CCOCC3)c(O)nc12,i,+
C=CCNC(=O)CC1Nc2cc(C)c(C)cc2NC1=O (centres undefined),i,.
COc1ccc(S(=O)(=O)Nc2nc3ccccc3nc2NCCC2=CCCCC2)cc1,.,i
COc1ccc(-c2cc(C(=O)NCc3ccco3)c3c(C)nn(C4CCS(=O)(=O)C4)c3n2)cc1 (centres undefined),i,i
